Measurements: PubChem BioAssay (NCI)
Compounds without any hit were thinned out: in the full panel of roughly 79,000, 15% have a hit. Values without a mark were called inactive. Activity calls are given as the source filed them. Rule as the data show it: active = growth inhibition above about 70%; inactive = the rest.

assay: NCI Yeast Anticancer Drug Screen. Data for the mec2-1 strain (AID 157); conditions: S. cerevisiae mec2-1 strain, at 50.0 µM, active compounds read high
Description: Growth inhibition of yeast strains with defined genetic alterations is measured as a screen for potential anti-cancer activity. Selected strains with alterations in DNA damage repair or cell cycle control were exposed to compounds and growth inhibition was measured relative to vehicle treated controls. The strain used in this assay is mec2-1

Row | SMILES | growth inhibition
1 | COC(=O)C(C)CN1CC(C)OC(C)C1 (stereo not given) | -26.2%
2 | COc1ccc(C2c3cc4c(c(OC)c3CC3OCC(=O)C32)OCO4)cc1OC (stereo not given) | -15.7%
3 | COc1cc(/C=N\Nc2ccccc2[N+](=O)[O-])cc(OC)c1OC | -25.4%
4 | CCCCCCSC[C@H](OC(C)=O)[C@@H](OC(C)=O)[C@@H](OC(C)=O)[C@@H](COC(C)=O)OC(C)=O | -14.8%
5 | Cc1ccc(OCC2OC(n3cnc4nc(N)nc(Cl)c43)CC2Oc2ccc(C)cc2)cc1 (stereo not given) | 28.4%
6 | COc1cc(/C=C(/C#N)C(N)=O)ccc1O | -35%
7 | COc1cc(-c2cc(=O)c3ccc(O)cc3o2)cc(OC)c1OC | -32.4%
8 | COC(=O)c1ccc2oc(=O)cc(C)c2c1O | -7.75%
9 | CCOC(=O)c1cc(C)nc2c1c(=O)n(-c1ccccc1)c(=O)n2CCCCN1CCN(c2ncccn2)CC1 | -32.4%
10 | CC1(C)C2CCC1(CS(=O)(=O)O)C(=O)C2 (stereo not given) | -6.6%
11 | C=C(CCC(C(=O)O)C1CCC2(C)C3=C(CCC12C)C1(C)CCC(O)C(C)(C)C1CC3)C(C)C (stereo not given) | -29.5%
12 | CC(C)N(C)c1ccc(N=Nc2cc(Cl)ccc2Cl)cc1 | -36.8%
13 | N#C/C=C1\C=CC(O)C(O)C1OC1OC(CO)C(O)C(O)C1O (stereo not given) | 7.3%
14 | Clc1ccc(C=NCCN=Cc2ccc(Cl)c(Cl)c2)cc1Cl | -20.3%
15 | CCCCCCCCCC(O)CC(=O)c1c(O)cccc1O (stereo not given) | 77.2% (active)
16 | COc1ccc2nc(NC(=O)/C(C#N)=C/c3ccccc3)sc2c1 | -24.9%
17 | COc1ccc(/C=N\NC(=O)OC(C)(C)C)c(OC)c1OC | -33.4%
18 | CCCCCCCCCCCCC/C=C/[C@H]1[C@@H](C(=O)OC)N1S(=O)c1ccc(C)cc1 (stereo not given in full) | -27.6%
19 | C=CC1=C(C)C2=NC1=CC1=NC(=C(CC)/C1=C\O)C=C1N=C3C(=C1C)C(=O)[C@H](C(=O)OC)C3=C1NC(=C2)[C@@H](C)[C@@H]1CCC(=O)O | 0.7%
20 | CCCCCCCCCCCCCCCCOc1ccc(C(=O)NN)cc1N | -29.9%

Row | SMILES | growth inhibition
21 | CCCN(CCC)CCC(=O)OCC | -29.2%
22 | O=C1C=CC=C/C1=C1\N=C(c2ccccc2OCC(=O)c2ccc(Br)cc2)SS1 | 18.1%
23 | C[C@@H]1C[C@](O)([C@@H](C)Cl)C(=O)O[C@@H]2CCN3CC=C(COC(=O)[C@]1(C)O)[C@H]23 | -16.1%
24 | COc1cc(/C=N\NC(=O)OC(C)(C)C)cc(OC)c1OC | -17.4%
25 | NNc1[nH]c(=S)[nH]c1C(N)=O | -8.5%
26 | CCCCCCCCCCCCOc1ccc(C)cc1 | -25%
27 | CCCN1CCc2cc(OC)c(OC)cc2C1Cc1ccc(OC)c(OC)c1 (stereo not given) | -0.2%
28 | NC(CCC(=O)OCc1ccccc1)C(=O)OCc1ccccc1 (stereo not given) | -14.3%
29 | CCCCCCCCCOCC(O)COc1ccccc1[N+](=O)[O-] (stereo not given) | -15.9%
30 | CCOC(=O)NC(C)(C)CN(C(=O)OCC)c1ccccc1 | -39.6%
31 | COc1ccc2c(C)cc(N/N=C/c3ccc(C)s3)nc2c1 | -26.5%
32 | O=C(Cc1nc2ccc(C(=O)c3ccccc3)cc2[nH]c1=O)C(=O)Nc1ccccc1[N+](=O)[O-] | -15.6%
33 | CCCCCCC(=O)CCCC(C)CCCC(C)C (stereo not given) | -23.6%
34 | O=[N+]([O-])c1ccc2nc3c4ccccc4c4ccccc4c3nc2c1 | -1.1%
35 | CC1CC(C)(C)N=C(Cc2ccccc2)O1 (stereo not given) | -11.6%
36 | CN(c1ccccc1Cl)S(C)(=O)=O | -42.6%
37 | CCCCCCCCOC(=O)C(=O)C(C#N)c1ccccc1 (stereo not given) | 6.3%
38 | COC(=O)C(C(=O)C(=O)Nc1c(C)cccc1C(C)(C)C)c1nc2ccc(Cl)cc2[nH]c1=O (stereo not given) | -26.9%
39 | O=c1c(=O)n(CCO)n(CCO)c(=O)n1CCO | -28.9%
40 | O=S(=O)(O)c1cc(O)c2c(O)cc(S(=O)(=O)O)cc2c1 | -20.1%
